# Values joined by “and” are separate entries in the source; they are usually repeats but may differ in a detail not shown here. Equal entries are not always repeated. Active and inactive are the calls of the source.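 How the source made its calls, unless noted: active means compound that reduces growth-factor-driven endothelial tube area in a mixed cell culture, no cutoff stated; inactive means the rest.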
# Tests used:
# [1] = stimulators of nuclear beta-catenin in C2C12, primary screen, imaging, WNT3A-conditioned medium, mouse C2C12, NPC library (AID 1117326; in the data active means nuclear beta-catenin stimulation mostly above about 4.2%, no sharp cut-off; inactive means mostly below about 10%); conditions: stronger effect = higher value
# [2] = stimulators of insulin release from INS-1E, primary screen, cell-based, 5 mM glucose, NPC library (AID 1117329;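 active means compound raises insulin release from rat beta cells at 5 mM glucose, no numeric limit stated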); conditions: rat INS-1E insulin secretion, at 10 µM, stronger effect = higher value
# [3] = growth inhibition of GSK3B-pretreated HCT116 cells – cell-based, CellTiter-Glo, 0.2 to 20 µM (AID 1117336;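 active means compounds lowering colon cancer cell viability after pretreatment blocking the GSK3B kinase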); conditions: HCT116 viability after GSK3B inhibitor, at 20 µM, stronger effect = higher value
# [4] = inhibition of endothelial tube formation, primary screen, imaging, VEGF stimulated, CD31 staining, tube area, NPC library (AID 1117340); conditions: VEGF-stimulated ADSC/ECFC co-culture, at 10 µM, stronger effect = higher value
# [5] = glucagon-like peptide 1 release enhancers, primary assay, NCI-H716 cell line, NPC library (AID 1117341;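 active means compound raises GLP1 secretion from the human gut endocrine cells, with no numeric limit stated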); conditions: NCI-H716 cells, at 10 µM, stronger effect = higher value
# [6] = HCT116 colon cancer cell growth inhibition, primary screen, CellTiter-Glo luminescence, NPC library (AID 1117342;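 active means compounds that lower survival of HCT116 colon cancer cells in the luminescence readout, no numeric limit stated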); conditions: at 20 µM (top of the series)
# [7] = CellTiter-Glo luminescent readout of SW480 viability loss, NPC library primary (AID 1117343;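 active means compounds that lower viability of the colon cancer cells in the luminescence readout, with no numeric limit stated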); conditions: CellTiter-Glo luminescence; at 20 µM (top of the series)
# [8] = decreased DLD-1 cellular survival, CellTiter-Glo luminescent readout, NPC compound collection, primary HTS (AID 1117346;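 active means compounds that lower survival of DLD-1 colon cancer cells in the luminescence readout, no cutoff given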); conditions: DLD-1 viability, CellTiter-Glo luminescence; at 20 µM (top of the series)
# [9] = molecular target: 6-phosphogluconate dehydrogenase, decarboxylating (Homo sapiens) (UniProt P52209); assay: 6PGD enzyme inhibitors, primary screen, biochemical, human, recombinant enzyme, NADPH absorbance (AID 1159550;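 active means at least 20% inhibition of 6-phosphogluconate dehydrogenase activity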); conditions: recombinant 6PGD, NADPH absorbance 341 nm; at 10 µM; stronger effect = higher value
# Chain of 6-phosphogluconate dehydrogenase, decarboxylating (Homo sapiens) (P52209 whole entry, looked up): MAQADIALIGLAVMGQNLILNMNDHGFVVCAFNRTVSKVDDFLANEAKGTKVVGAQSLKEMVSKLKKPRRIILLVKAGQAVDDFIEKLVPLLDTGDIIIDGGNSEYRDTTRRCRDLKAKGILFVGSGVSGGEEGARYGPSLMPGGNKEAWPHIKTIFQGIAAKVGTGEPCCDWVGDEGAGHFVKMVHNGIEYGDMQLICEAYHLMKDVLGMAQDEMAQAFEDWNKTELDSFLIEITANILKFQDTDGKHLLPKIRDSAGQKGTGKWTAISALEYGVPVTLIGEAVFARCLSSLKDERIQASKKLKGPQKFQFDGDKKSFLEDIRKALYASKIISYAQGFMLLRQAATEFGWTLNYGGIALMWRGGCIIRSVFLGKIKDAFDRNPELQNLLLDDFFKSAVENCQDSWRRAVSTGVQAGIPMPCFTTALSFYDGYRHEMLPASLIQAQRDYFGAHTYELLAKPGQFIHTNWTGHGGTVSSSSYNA
# [10] = survival rescue of mitochondrial mutant cells in low glucose, primary screen, MELAS cybrids, Rieske KO mouse fibroblasts, CellTiter-Glo (AID 1508586;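 active means mean z-score across replicates of 1.96 or higher in either the MELAS or the Rieske mutant cell line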;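 further: z relative to plate mean and SD of compound and empty wells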)
# [11] = molecular target: NAD(+) hydrolase SARM1 (Homo sapiens) (UniProt Q6SZW1); assay: SARM1 TIR NADase inhibitors, cell lysate, NAD-Glo luminescence (AID 1508614;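 active means compound whose remaining NAD level is above about 45 nM, limit read from the data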); conditions: SAM-TIR HEK293T lysate NADase, at 1 µM, stronger effect = higher value
# Chain of NAD(+) hydrolase SARM1 (Homo sapiens) (Q6SZW1 whole entry, looked up, the tested form may be a part): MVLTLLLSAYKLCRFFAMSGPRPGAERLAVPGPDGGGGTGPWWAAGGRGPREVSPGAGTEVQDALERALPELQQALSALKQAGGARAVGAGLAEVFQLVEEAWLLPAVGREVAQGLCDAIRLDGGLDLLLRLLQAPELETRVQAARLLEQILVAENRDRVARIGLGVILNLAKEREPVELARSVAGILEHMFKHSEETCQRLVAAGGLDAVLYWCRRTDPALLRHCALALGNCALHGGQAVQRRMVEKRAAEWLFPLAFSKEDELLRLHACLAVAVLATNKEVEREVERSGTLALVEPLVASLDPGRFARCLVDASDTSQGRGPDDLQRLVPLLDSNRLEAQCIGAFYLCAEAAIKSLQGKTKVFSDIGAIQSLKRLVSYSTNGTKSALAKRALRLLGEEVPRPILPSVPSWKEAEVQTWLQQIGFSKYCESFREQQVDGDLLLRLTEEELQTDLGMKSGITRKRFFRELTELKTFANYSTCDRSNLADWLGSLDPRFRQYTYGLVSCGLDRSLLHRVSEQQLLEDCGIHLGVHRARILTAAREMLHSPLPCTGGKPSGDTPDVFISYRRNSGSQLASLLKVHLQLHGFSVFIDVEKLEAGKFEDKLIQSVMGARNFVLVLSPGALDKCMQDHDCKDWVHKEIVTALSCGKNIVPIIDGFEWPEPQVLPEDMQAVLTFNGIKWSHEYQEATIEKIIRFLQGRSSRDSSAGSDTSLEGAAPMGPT
# [12] = molecular target: Mitogen-activated protein kinase 7 (Homo sapiens) (UniProt Q13164); assay: ERK5 transactivation activators in reporter cells, primary screen, cell-based, HTS (AID 1508626;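 active means luciferase signal above three times the same-plate solvent-only control wells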;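 further: luciferase driven by Gal4-ERK5 fusion binding five Gal4 sites before minimal TATA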); conditions: HeLa Gal4-ERK5 transactivation, 18 h, at 5 µM, stronger effect = higher value
# Chain of Mitogen-activated protein kinase 7 (Homo sapiens) (Q13164 whole entry, looked up, the tested form may be a part): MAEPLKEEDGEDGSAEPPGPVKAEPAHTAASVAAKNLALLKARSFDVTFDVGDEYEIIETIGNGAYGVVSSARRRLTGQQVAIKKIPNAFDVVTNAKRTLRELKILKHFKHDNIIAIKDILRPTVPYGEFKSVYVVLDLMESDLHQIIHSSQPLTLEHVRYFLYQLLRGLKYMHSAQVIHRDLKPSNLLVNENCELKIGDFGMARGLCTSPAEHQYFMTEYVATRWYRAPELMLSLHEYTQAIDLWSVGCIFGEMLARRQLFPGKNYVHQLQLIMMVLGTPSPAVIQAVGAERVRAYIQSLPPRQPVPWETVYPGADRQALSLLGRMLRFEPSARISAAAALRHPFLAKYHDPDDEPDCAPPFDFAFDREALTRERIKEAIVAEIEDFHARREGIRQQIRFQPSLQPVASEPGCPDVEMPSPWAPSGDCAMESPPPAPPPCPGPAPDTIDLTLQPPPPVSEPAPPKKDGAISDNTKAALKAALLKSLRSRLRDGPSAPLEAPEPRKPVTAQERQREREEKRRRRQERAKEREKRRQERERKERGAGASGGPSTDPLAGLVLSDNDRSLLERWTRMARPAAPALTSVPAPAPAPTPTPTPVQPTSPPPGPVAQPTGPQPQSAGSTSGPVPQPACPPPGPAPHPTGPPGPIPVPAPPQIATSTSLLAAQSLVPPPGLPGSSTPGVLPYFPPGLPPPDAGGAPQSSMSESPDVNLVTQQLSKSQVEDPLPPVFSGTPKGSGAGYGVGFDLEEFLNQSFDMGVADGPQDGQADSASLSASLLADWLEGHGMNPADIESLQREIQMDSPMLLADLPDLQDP
# [13] = modulation of C. elegans fzo-1 (AID 1259413; call rule not given here;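 further: fzo-1 mutant C. elegans worms in liquid wells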); conditions: C. elegans fzo-1 modulator screen, mean read-out; stronger effect = higher value
# [14] = differential killing of epithelial or mesenchymal cells, primary screen, imaging, PC-3E GFP, TEM4-18 mCherry, co-culture (AID 1345086;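 active means compounds killing one labelled cell type while sparing the other, by normalised counts and ratio limits, not self-fluorescent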;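 further: cells exposed to compound for 72 h before imaging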;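 on red/green cell ratio (normalised): normalised mesenchymal count divided by normalised epithelial count so high means epithelial killing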); conditions: imaging cell counts, at 1 µM
# [15] = sensitizers of A549 cells to miR-34 induction, primary screen, imaging, A549 dox-inducible miR-34, nuclei and caspase counts (AID 1347080;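 active means compounds whose cell count with miR-34 switched on is under 0.7 times the count with it off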); conditions: A549 miR-34 inducible, Hoechst nuclei count, 48 h
# [16] = system: F380Y; assay: modulators of BK channel variants, profiling panel, selectivity assay, cell-based, U2OS BacMam, thallium flux, beta subunits (AID 1259406;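 active means thallium flux through the channel raised or lowered by more than 3 SD from vehicle-only wells, actives on both sides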;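 further: initial slope of Thallos dye fluorescence rise after thallium is added; log ratio against the mean of 0.3% DMSO vehicle wells on the same plate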); conditions: at 30 µM
# [17] = system: F380Y/beta1; assay: as above; conditions: at 30 µM
# [18] = system: F380Y/beta2Delta; assay: as above; conditions: at 30 µM
# [19] = MELAS cybrid survival, CellTiter-Glo 48 h, stronger effect = higher value
# [20] = Rieske KO mouse fibroblast survival, CellTiter-Glo 72 h
# [21] = stronger effect = lower value, cell number ratio, induced over uninduced
# [22] = measured here: relative caspase fold change +Dox/-Dox
# [23] = measured here: total cells with miR-34 induction, stronger effect = lower value
# [24] = measured here: total cells without miR-34 induction
smiles,measurement,setting,value
CCOc1c(N2CCOCC2)cnn(C)c1=O,nuclear beta-catenin stimulation,[1]; at 10 µM,-0.3% (inactive)
same,nuclear beta-catenin stimulation,"[1]; stimulation, at 2 µM",4.4%
same,insulin secretion stimulation,[2],1.5% (inactive)
same,viability decrease,[3],-36.6% (inactive)
same,tube area decrease,[4],4.1% (inactive)
same,GLP1 secretion stimulation,[5],0.1% (inactive)
same,inhibition of viability,[6],11.2% (inactive)
same,viability decrease (inhibition),[7],7.7% (inactive)
same,viability decrease (inhibition),[8],-14.1% (inactive)
CCc1cc(S(=O)(=O)O)c2cc(C(C)C)cccc1-2,nuclear beta-catenin stimulation,[1]; at 10 µM,-0.2% (inactive)
same,nuclear beta-catenin stimulation,"[1]; stimulation, at 2 µM",-2.2%
same,insulin secretion stimulation,[2],0.1% (inactive)
same,viability decrease,[3],-5.3% (inactive)
same,tube area decrease,[4],-12.6% (inactive)
same,GLP1 secretion stimulation,[5],-20.6% (inactive)
same,inhibition of viability,[6],1.1% (inactive)
same,viability decrease (inhibition),[7],-19% (inactive)
same,viability decrease (inhibition),[8],-14.2% (inactive)
c1ccc([C@H]2CN3CCSC3=N2)cc1,nuclear beta-catenin stimulation,[1]; at 10 µM,-0.8% (inactive)
same,nuclear beta-catenin stimulation,"[1]; stimulation, at 2 µM",-0.5%
same,insulin secretion stimulation,[2],0.8% (inactive)
same,viability decrease,[3],-1.75% (inactive)
same,tube area decrease,[4],2.3% (inactive)
same,GLP1 secretion stimulation,[5],-1.2% (inactive)
same,inhibition of viability,[6],-2.5% (inactive)
same,viability decrease (inhibition),[7],-10.8% (inactive)
same,viability decrease (inhibition),[8],-6.9% (inactive)
same,inhibition,[9],-3.99% (inactive)
same,z-score,[10]; [19],-0.321 (inactive) and -0.38 (inactive)
same,z-score,[10]; [20],-0.0854 and -1.67
same,remaining NAD,[11],10 nM (inactive)
same,luciferase signal,[12],44 AU (inactive)
CCOC(=O)[C@H](CCc1ccccc1)N[C@H]1CCc2ccccc2N(CC(=O)O)C1=O,nuclear beta-catenin stimulation,[1]; at 10 µM,27.7% (inactive)
same,nuclear beta-catenin stimulation,"[1]; stimulation, at 2 µM",2.2%
same,insulin secretion stimulation,[2],1.1% (inactive)
same,viability decrease,[3],-40.3% (inactive)
same,tube area decrease,[4],33.7% (inactive)
same,GLP1 secretion stimulation,[5],16.1% (inactive)
same,inhibition of viability,[6],51.1% (active)
same,viability decrease (inhibition),[7],102% (active)
same,viability decrease (inhibition),[8],44.2% (inactive)
same,inhibition,[9],-6.81% (inactive)
same,mean signal,[13],261 (inactive)
same,red/green cell ratio (normalised),"[14]; actives lie on both sides, counts scaled to control wells, 1 = unselective",0.73 (inactive)
same,normalised cell number,[14]; measured here: epithelial PC-3E GFP cell survival,1.36
same,normalised cell number,[14]; measured here: mesenchymal TEM4-18 mCherry cell survival,0.98
same,fold change,[15]; [21],0.89 (inactive) and 0.936 (inactive)
same,fold change,[15]; [22],2.29 and 1.38
same,cell count,[15]; [23],9000 and 10300
same,cell count,[15]; [24],10100 and 11000
same,z-score,[10]; [19],0.369 (inactive)
same,z-score,[10]; [20],0.328
same,remaining NAD,[11],10 nM (inactive)
same,luciferase signal,[12],92 AU (inactive)
same,log fold change Tl+ flux,[16],-0.0356 (inactive)
same,log fold change Tl+ flux,[17],0.0148 (inactive)
same,log fold change Tl+ flux,[18],-0.052 (inactive)
CC[C@H]1CN2CCc3cc(OC)c(OC)cc3[C@@H]2C[C@@H]1C[C@H]1NCCc2cc(OC)c(OC)cc21,nuclear beta-catenin stimulation,[1]; at 10 µM,12.4% (inactive)
same,nuclear beta-catenin stimulation,"[1]; stimulation, at 2 µM",9.1%
same,insulin secretion stimulation,[2],13.4% (inactive)
same,viability decrease,[3],82.1% (active)
same,tube area decrease,[4],110% (active)
same,GLP1 secretion stimulation,[5],2.4% (inactive)
same,inhibition of viability,[6],84.8% (active)
same,viability decrease (inhibition),[7],115% (active)
same,viability decrease (inhibition),[8],97% (active)
same,inhibition,[9],6.15% (inactive)
same,fold change,[15]; [21],1.04 (inactive) and 0.853 (inactive)
same,fold change,[15]; [22],1.32 and 1.38
same,cell count,[15]; [23],1340 and 1650
same,cell count,[15]; [24],1300 and 1930
same,remaining NAD,[11],10 nM (inactive)
same,luciferase signal,[12],24 AU (inactive)
